{"source": "PubChem BioAssay (EPA / NIEHS)", "note": "“And” between values parts separate entries of the source, which are not always exact repeats. Equal values may be shown once. Inconclusive results are not listed. The source holds several records for some structures; these can differ, active in one and inactive in another. The source made the active and inactive calls. The calls were made as follows: active = hit-call score of the fitted dose curve at least 0.9, where 1 is the maximum; inconclusive = response in the unintended direction; inactive = score below 0.9."}
{"target": "Sodium channel protein type 1 subunit alpha (Rattus norvegicus) (UniProt P04774)", "experiment": "NVS_IC_rNaCh_site2: NovaScreen (NVS) Ion Channel Assay for rat Sodium Channel, Site 2 (NaCh) (AID 2283322);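 also: hit means loss of radioligand binding signal relative to DMSO so AC50 marks displacement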", "outline": "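Membranes: rat forebrain. Format: competitive radioligand displacement, filter separation, scintillation readout, 1 h exposure. Primary screen in duplicate at 25 uM; actives retested in concentration series.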"}
{"smiles": "CCOP(=S)(OCC)SCS(=O)(=O)CC", "outcome": "inactive"}
{"smiles": "CC(C)(C)c1ccccc1OP(=O)(Oc1ccccc1)Oc1ccccc1", "outcome": "inactive"}
{"smiles": "CSC(C)(C)C=NO", "outcome": "inactive"}
{"smiles": "Cc1cc(C)c(C(=O)P(=O)(c2ccccc2)c2ccccc2)c(C)c1", "outcome": "inactive"}
{"smiles": "CCCCOCCOP(=O)(OCCOCCCC)OCCOCCCC", "outcome": "inactive"}
{"smiles": "CCC(C)(C)c1ccc(O)cc1", "AC50": "41.5 µM (active)"}
{"smiles": "N#Cc1ccc(O)cc1", "AC50": "41.3 µM (active)"}
{"smiles": "Oc1ccc(I)cc1", "AC50": "7.01 µM (active)"}
{"target": "rat Gamma-Aminobutyric Acid Type A Receptor, Non-Selective (GABAR-NonSelective), Gabra1 (gene 29705) (UniProt P62813)", "sequence (P62813 whole entry, looked up)": "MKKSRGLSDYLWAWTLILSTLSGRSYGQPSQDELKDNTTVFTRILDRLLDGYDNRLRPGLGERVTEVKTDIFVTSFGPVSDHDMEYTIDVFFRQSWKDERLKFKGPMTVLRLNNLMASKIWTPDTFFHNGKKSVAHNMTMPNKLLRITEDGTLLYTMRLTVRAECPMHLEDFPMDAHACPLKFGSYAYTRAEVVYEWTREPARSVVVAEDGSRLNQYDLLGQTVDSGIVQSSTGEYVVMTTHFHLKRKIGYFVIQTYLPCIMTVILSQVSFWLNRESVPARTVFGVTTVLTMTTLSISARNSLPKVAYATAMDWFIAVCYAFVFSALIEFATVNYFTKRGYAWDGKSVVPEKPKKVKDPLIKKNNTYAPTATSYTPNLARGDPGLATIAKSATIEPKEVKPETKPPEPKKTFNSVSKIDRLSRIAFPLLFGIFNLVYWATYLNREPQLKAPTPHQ", "experiment": "NVS_LGIC_rGABAR_NonSelective: NovaScreen (NVS) Ligand-Gated Ion Channel Assay for rat Gamma-Aminobutyric Acid Type A Receptor, Non-Selective (GABAR-NonSelective) (AID 2283326)", "outline": "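Radioligand displacement on rat whole-brain extract, 1 h, filter scintillation readout; signal loss fitted versus DMSO. Primary screen in duplicate at 25 uM; hits (e.g. ≥30% inhibition) retested in concentration-response up to 50 uM.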"}
{"smiles": "CCOS(=O)(=O)OCC", "outcome": "inactive"}
{"smiles": "CCC1(c2ccccc2)C(=O)N=C(O)NC1=O", "note": "(centres undefined)", "outcome": "inactive"}
{"smiles": "c1cc2c3c(cccc3c1)CC2", "AC50": "1.7 µM (active)"}
{"target": "rat Thyrotropin Releasing Hormone Receptor (TRH), Trhr (gene 25570) (UniProt Q01717)", "sequence (Q01717 whole entry, looked up)": "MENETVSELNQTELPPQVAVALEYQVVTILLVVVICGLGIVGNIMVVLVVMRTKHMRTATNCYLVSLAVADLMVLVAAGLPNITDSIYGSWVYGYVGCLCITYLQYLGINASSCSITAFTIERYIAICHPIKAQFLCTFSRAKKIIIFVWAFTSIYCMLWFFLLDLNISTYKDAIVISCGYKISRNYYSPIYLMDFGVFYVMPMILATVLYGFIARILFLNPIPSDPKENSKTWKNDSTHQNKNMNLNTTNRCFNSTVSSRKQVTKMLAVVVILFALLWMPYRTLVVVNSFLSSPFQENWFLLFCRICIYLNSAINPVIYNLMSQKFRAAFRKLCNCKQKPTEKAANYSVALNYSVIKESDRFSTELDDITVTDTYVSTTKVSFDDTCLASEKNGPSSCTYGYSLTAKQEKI", "experiment": "NVS_GPCR_rTRH: NovaScreen (NVS) G Protein-Coupled Receptor Assay for rat Thyrotropin Releasing Hormone Receptor (TRH) (AID 2283329);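 also: hit means lower bound tracer signal versus DMSO baseline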", "outline": "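Test compounds are screened at 25 uM in duplicate against radioligand binding in rat forebrain membranes, with active pairs followed up over a concentration range. Detection uses filter-based radiodetection after a 4 h exposure.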"}
{"smiles": "c1ccc2c(c1)sc1ccccc12", "outcome": "inactive"}
{"smiles": "COC(N)=O", "outcome": "inactive"}
{"smiles": "CCCCC(CC)COP(=O)(Oc1ccccc1)Oc1ccccc1", "note": "(centres undefined)", "outcome": "inactive"}
{"smiles": "CC(C)(C)N(NC(=O)c1ccc(Cl)cc1)C(=O)c1ccccc1", "outcome": "inactive"}
{"smiles": "FC(F)(F)c1ccc(Cl)cc1", "outcome": "inactive"}
{"smiles": "CCCCCCCc1ccc(O)cc1", "outcome": "inactive"}
{"smiles": "O=S1(=O)OCC2C(CO1)C1(Cl)C(Cl)=C(Cl)C2(Cl)C1(Cl)Cl", "note": "(centres undefined)", "outcome": "inactive"}
{"smiles": "O=C(CBr)OCc1ccccc1", "outcome": "inactive"}
{"target": "rat Peripheral-type Benzodiazepine Receptor (PBR), Tspo (gene 24230) (UniProt P16257)", "sequence (P16257 whole entry, looked up)": "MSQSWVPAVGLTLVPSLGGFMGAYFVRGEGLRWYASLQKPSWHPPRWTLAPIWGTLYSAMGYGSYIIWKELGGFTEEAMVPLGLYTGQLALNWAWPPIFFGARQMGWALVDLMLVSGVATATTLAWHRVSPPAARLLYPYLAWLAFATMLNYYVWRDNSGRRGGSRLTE", "experiment": "NVS_MP_rPBR: NovaScreen (NVS) Membrane Protein Assay for rat Peripheral-type Benzodiazepine Receptor (PBR) (AID 2283335)", "outline": "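Rat kidney membranes; radioligand binding with displacement, filter-based scintillation counting, 1 h incubation. Primary screen in duplicate at 25 uM, actives followed in concentration series; loss of binding vs DMSO.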"}
{"smiles": "c1ccc2c(c1)Nc1ccccc1S2", "outcome": "inactive"}
{"smiles": "Cc1cc(C)c(C(=O)P(=O)(c2ccccc2)c2ccccc2)c(C)c1", "outcome": "inactive"}
{"smiles": "CCCCOCCOP(=O)(OCCOCCCC)OCCOCCCC", "AC50": "7.47 µM (active) and 7.45 µM (active)"}
{"smiles": "CCCCC(CC)COP(=O)(Oc1ccccc1)Oc1ccccc1", "note": "(centres undefined)", "AC50": "2.93 µM (active)", "outcome": "inactive"}
{"smiles": "CCOP(=S)(OCC)SCn1nnc2ccccc2c1=O", "AC50": "9.51 µM (active)"}
{"smiles": "O=P(OCC(Br)CBr)(OCC(Br)CBr)OCC(Br)CBr", "note": "(centres undefined)", "AC50": "0.169 µM (active)", "outcome": "inactive"}
{"target": "bovine Estrogen Receptor (ER), ESR1 (gene 407238) (UniProt P49884)", "sequence (P49884 whole entry, looked up)": "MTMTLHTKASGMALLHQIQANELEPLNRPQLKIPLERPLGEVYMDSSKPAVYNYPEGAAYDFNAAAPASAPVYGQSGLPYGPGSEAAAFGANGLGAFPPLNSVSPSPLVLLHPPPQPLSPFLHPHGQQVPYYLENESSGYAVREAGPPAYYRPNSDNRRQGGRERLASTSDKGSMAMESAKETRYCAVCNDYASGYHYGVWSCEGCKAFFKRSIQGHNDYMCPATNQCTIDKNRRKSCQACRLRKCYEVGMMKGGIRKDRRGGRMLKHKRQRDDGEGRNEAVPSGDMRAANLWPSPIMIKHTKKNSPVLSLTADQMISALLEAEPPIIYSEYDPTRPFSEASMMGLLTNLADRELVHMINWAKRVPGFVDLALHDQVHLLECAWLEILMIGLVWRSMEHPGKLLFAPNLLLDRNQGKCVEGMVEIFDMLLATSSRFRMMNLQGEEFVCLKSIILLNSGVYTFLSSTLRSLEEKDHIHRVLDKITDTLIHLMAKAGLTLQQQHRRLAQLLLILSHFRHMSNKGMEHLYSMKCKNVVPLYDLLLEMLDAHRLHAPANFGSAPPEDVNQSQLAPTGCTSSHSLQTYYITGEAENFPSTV", "experiment": "NVS_NR_bER: NovaScreen (NVS) Nuclear Receptor Binding Assay for bovine Estrogen Receptor (ER) (AID 2283345);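 also: actives lower the bound radioligand count which means they displace the ER ligand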", "outline": "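Bovine uterine membranes; tritiated or iodinated radioligand; competitive displacement; 18 h; scintillation read; DMSO negative control; 25 uM duplicates, then concentration series for actives.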"}
{"smiles": "O=P1(N(CCCl)CCCl)NCCCO1", "note": "(centres undefined)", "outcome": "inactive"}
{"smiles": "c1ccc2c(c1)Nc1ccccc1S2", "outcome": "inactive"}
{"smiles": "ClC(Cl)(Cl)c1ccccc1", "outcome": "inactive"}
{"smiles": "CCC(C)(C)c1ccc(O)cc1", "outcome": "inactive"}
{"smiles": "CCCCCCCc1ccc(O)cc1", "AC50": "0.106 µM (active)", "outcome": "inactive"}
{"smiles": "Nc1ccc(Cl)cc1", "outcome": "inactive"}
{"smiles": "OCC1CO1", "note": "(centres undefined)", "outcome": "inactive"}
{"target": "chimpanzee Androgen Receptor (AR), AR (gene 747460) (UniProt O97775)", "sequence (O97775 whole entry, looked up)": "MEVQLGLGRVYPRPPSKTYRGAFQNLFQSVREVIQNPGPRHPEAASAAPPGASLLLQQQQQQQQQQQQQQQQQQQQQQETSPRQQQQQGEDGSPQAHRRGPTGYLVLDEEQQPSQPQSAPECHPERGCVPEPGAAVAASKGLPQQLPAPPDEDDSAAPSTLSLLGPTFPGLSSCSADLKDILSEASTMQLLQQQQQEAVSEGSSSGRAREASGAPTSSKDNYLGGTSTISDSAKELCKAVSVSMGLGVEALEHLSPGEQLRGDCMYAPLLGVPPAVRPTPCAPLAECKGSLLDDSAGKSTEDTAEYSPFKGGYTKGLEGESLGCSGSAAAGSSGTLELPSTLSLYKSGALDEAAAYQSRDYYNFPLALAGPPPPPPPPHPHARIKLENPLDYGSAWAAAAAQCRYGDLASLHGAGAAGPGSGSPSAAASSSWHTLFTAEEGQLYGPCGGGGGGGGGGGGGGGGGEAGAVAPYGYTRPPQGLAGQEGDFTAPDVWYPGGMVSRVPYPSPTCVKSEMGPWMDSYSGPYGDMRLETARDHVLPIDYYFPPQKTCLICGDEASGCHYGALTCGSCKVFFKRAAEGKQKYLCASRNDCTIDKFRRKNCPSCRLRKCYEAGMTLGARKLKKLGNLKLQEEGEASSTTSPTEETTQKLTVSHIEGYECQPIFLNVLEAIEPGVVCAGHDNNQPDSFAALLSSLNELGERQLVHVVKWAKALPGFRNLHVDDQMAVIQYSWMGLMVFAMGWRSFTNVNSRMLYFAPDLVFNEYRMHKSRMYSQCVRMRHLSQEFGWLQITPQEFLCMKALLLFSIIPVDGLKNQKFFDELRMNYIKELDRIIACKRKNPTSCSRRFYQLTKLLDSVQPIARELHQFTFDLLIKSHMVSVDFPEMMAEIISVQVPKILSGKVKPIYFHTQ", "experiment": "NVS_NR_cAR: NovaScreen (NVS) Nuclear Receptor Binding Assay for chimpanzee Androgen Receptor (AR) (AID 2283346);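 also: a loss of bound radioligand signal versus DMSO counts as binding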", "outline": "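Radioligand binding to chimpanzee AR expressed in Sf9/Sf21 cells, cell-free, measured 72 h after dosing by lysate-based scintillation counting. Loss of signal vs DMSO; initial duplicate screen at 25 uM, actives retested in concentration series.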"}
{"smiles": "CCC(C)(C)c1ccc(O)cc1", "AC50": "25 µM (active)"}
{"smiles": "CCCCCCCc1ccc(O)cc1", "outcome": "inactive"}
{"smiles": "O=S1(=O)OCC2C(CO1)C1(Cl)C(Cl)=C(Cl)C2(Cl)C1(Cl)Cl", "note": "(centres undefined)", "outcome": "inactive"}
{"smiles": "O=P(OCC(Br)CBr)(OCC(Br)CBr)OCC(Br)CBr", "note": "(centres undefined)", "AC50": "21.8 µM (active)"}
